DRD3 agonist: qHTS of D3 Dopamine Receptor Agonist: qHTS | max activation, % | hit rate 0.58% among 410,000 | D(3) dopamine receptor (Homo sapiens), P35462 | D3R DiscoveRx beta-arrestin cells, luminescence, 90 min; in the data active = max activation above about 30%; note: 0% is about no effect
Target sequence (P35462 whole entry, looked up): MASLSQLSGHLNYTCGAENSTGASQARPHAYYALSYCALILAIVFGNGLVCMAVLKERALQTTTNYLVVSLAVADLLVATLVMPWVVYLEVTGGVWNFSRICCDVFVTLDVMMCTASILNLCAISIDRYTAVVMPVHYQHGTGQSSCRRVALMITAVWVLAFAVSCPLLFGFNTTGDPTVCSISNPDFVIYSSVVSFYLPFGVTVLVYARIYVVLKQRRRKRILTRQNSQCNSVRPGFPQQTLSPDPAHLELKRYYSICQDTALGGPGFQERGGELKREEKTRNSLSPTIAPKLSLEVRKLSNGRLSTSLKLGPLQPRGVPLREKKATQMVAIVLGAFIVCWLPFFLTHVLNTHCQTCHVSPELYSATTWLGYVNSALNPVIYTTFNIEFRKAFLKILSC
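Cells at 1500/well, incubated overnight, then treated with pinned compounds (dopamine as control) for 90 min at 37 degrees C. DiscoveRx reagent added for 30 - 60 minutes at room temperature; luminescence read.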
MCF10A rerep: A quantitative high throughput screen for small molecules that induce DNA re-replication in MCF 10a normal breast cells | hit rate 2.9% among 350,000 | Potency, µM (top dose mostly 46.1 µM), without a hit: top-dose activity, positive = re-replication, hits mostly activators | MCF 10A DNA re-replication, Hoechst nuclear intensity, 48 h | AID 624296, 2012; note: potency is the fitted concentration of half-maximal effect; % of control where 0% means no effect; nearly all actives have a fitted effect of over 50% in size
D3 antag: qHTS of D3 Dopamine Receptor Antagonist: qHTS. D(3) dopamine receptor (Homo sapiens), P35462. D3R cells, DiscoveRx beta-arrestin luminescence, antagonist mode; hits give low values. max response, negative = inhibition, %. hit rate 2.5% among 360,000; in the data active = max response below about -50%; inconclusive = no clear call, values can overlap the other calls; note: % is set by controls: 0 for no effect and ±100 for the full control effect
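Cells expressing the human receptor were seeded at 1500 cells/well, incubated overnight at 37 degrees C in 5% CO2, then exposed to library compounds with dopamine controls for 90 minutes at 37 degrees C before luminescent detection.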
KB-3-1 tox: qHTS assay for MDR1-selective chemotherapeutics: Primary screen using the parental adenocarcinoma cell KB-3-1; KB-3-1 viability, CellTiter-Glo ATP luminescence, 72 h; Potency, µM (series often up to 46.1 µM), usual class: cytotoxic; hit rate 1.4% among 400,000; note: potency is the fitted concentration of half-maximal effect; % is set by controls: 0 for no effect and ±100 for the full control effect; nearly all actives have a fitted effect of over 60% in size
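Cytotoxicity measured as CellTiter-Glo luminescence after 72 h at 37 C. Compound titrations were pinned onto drug-naive KB-3-1 parental adenocarcinoma cells grown in DMEM with 10% FBS, and normalized data fitted to concentration-response curves.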
SW480 rerep: A quantitative high throughput screen for small molecules that induce DNA re-replication in SW480 colon adenocarcinoma cells; SW480 DNA re-replication, Hoechst DNA content imaging, 48 h; Potency, µM (titrated, usually from 46.1 µM), inactives show top-dose re-replication activation, usual class: activators; hit rate 1.8% among 340,000; AID 624297, 2012; note: potency is the fitted concentration of half-maximal effect; % of control where 0% means no effect; nearly all actives have a fitted effect of over 55% in size
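Cells (250 per well) received 23 nL compound or DMSO by pin tool and were kept 48 hr at 37 C, 5% CO2. Nuclei were then stained with Hoechst for 40 min and scanned for DNA content.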
KB-V1 cytotox: qHTS assay for MDR1-selective chemotherapeutics: Primary screen using the drug-selected MDR subline cells KB-V1 | hit rate 3.4% among 400,000 | KB-V1 MDR cells viability, CellTiter-Glo, 72 h | Potency, µM (titrated, usually from 46.1 µM), most hits filed as cytotoxic; note: potency is the fitted concentration of half-maximal effect; % is set by controls: 0 for no effect and ±100 for the full control effect; nearly all actives have a fitted effect of over 60% in size
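Readout: CellTiter-Glo luminescence, 10 min after addition. Cells: KB-V1 MDR subline, 72 h at 37 degrees C with compound. Analysis: corrected, normalized data fitted to concentration-effect curves.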
* hit, by the source's call; i = inactive; ? = inconclusive; / = no result given. Hits are enriched below; roughly 8.9% of the tested compounds scored in any of these assays. Unless noted, calls come from the whole dose curve; as a rule, active = well fitted curve in the direction sought with a large enough effect; inconclusive = small, poorly fitted or top-dose-only effect, or another doubt; inactive = no such curve, though single readings can be large; an effect the other way counts as inactive or inconclusive.

SMILES	DRD3 agonist	MCF10A rerep	D3 antag	KB-3-1 tox	SW480 rerep	KB-V1 cytotox
CCn1c(CO)nc2c1c(=O)[nH]c(=O)n2Cc1ccccc1	-33	-2%	-80*	i	5%	i
O=C(Cn1c(=O)oc2ccccc21)NCc1ccc(Cl)cc1	4	/	/	/	/	/
NC(=O)c1ccc(NCCc2cccs2)cc1	-8	/	-50*	i	/	i
Cc1ccc(NC(=O)CSc2nc(-c3ccco3)cc(C(F)(F)F)n2)cc1	-7	/	/	?	/	?
CN(C)c1cccc(/C=C(\C#N)c2ccccc2)c1	1	?	-11	5.8µM*	?	?
COc1ccc(C)cc1NC(=O)c1cc(C2CC2)nc2c1c(C)nn2C1CCS(=O)(=O)C1 (configuration not stated)	-2	-5%	-27	i	-2%	4.6µM*
Cc1ccc2c(=O)cc(C(=O)NCc3ccccc3)oc2c1	4	/	/	i	/	?
COc1cccc(CNc2ccccc2O)c1OCc1ccccc1F	6	?	-20	i	21µM*	i
COc1ccc(C(=O)c2ccccc2C(=O)c2ccccc2)cc1	9	12%	37	i	1%	18µM*
Nc1ccc(O)c2c1C(=O)c1ccccc1C2=O	-17	-37%	-15	i	-85%	i
CN(c1ccccc1)S(=O)(=O)c1ccc(C(=O)NNC(=O)c2ccccc2)cc1	-11	-1%	-29	i	-46%	i
CCC(=O)Nc1cc(-c2nn(C)c(=O)c3ccccc23)ccc1OC	-12	3%	10	i	-5%	12µM*
Cc1ccc(C)c(NC(=O)CN(C)C(=O)c2ccc(-n3cncn3)c([N+](=O)[O-])c2)c1	6	0%	23	i	-7%	i
CSc1nc2cc(S(=O)(=O)N3CCCCC3)ccc2s1	-8	7%	-16	?	10%	15µM*
Cc1cccc(C(C)C)c1NC(=O)C1CCCN1S(=O)(=O)c1cccc2nsnc12 (configuration not stated)	7	/	/	i	/	?
Cc1cc(O)c2c(c1)CC1C3CCC4CC(=O)CCC4(C)C3CC(=O)C21C (configuration not stated)	-2	16µM*	19	?	?	?
Cc1ccc(CSc2nc3cccnc3n2Cc2ccc(C(=O)NC3CCCCC3)cc2)cc1	-5	/	/	/	/	/
CC(=O)N1CCN(C(=O)c2oc3ccccc3c2C)CC1	-3	20%	-11	i	-17%	i
Cc1cc(S(=O)(=O)NC2CCCCC2)ccc1OCC(=O)NCc1ccccn1	-7	19%	-23	i	28%	18µM*
COc1ccc(NC(=O)CCn2cccn2)cc1OC	2	/	/	i	/	i
NC(=O)c1cc2c3ccccc3ccn2c1-c1ccccc1	-16	?	?	1.2µM*	0.73µM*	0.65µM*
Cc1cccc2cc3c(nc12)SC(=NCC1CCCO1)N(Cc1ccco1)C3 (configuration not stated)	-1	?	?	i	5.8µM*	i
COc1ccc(OC)c(NC(=O)Cn2c(=O)cc(C)c3c(C)nn(-c4cccc(Cl)c4C)c32)c1	8	/	/	/	/	/
COc1ccc(NC(=O)CSc2nc3ccccc3n2CC(=O)N(C)C2CCCCC2)cc1	-24	/	/	i	/	i
CCOc1ccc(NS(=O)(=O)c2cc(NC(=O)c3ccc(C)cc3)ccc2Cl)cc1	-3	2.1µM*	-9	?	4.6µM*	0.82µM*
SMILES	DRD3 agonist	MCF10A rerep	D3 antag	KB-3-1 tox	SW480 rerep	KB-V1 cytotox
CC(C)(C)c1ccc(-c2nc(C=O)c3ccccn23)cc1	0	29%	-4	i	4%	16µM*
CCc1ccc(N2CCn3c2nc2c3c(=O)n(Cc3cccc(C)c3)c(=O)n2C)cc1	2	/	/	/	/	/
CC1(C)CC(NC(=O)c2sc3cc(Cl)ccc3c2Cl)CC(C)(C)N1	3	-26%	-13	?	?	18µM*
Cc1cccc(N=C2NC(=O)CS2)c1	1	-5%	?	i	-5%	?
Cc1ccc(NC(=O)C2CCCN(c3ncccn3)C2)cc1F (configuration not stated)	0	2%	28	i	5%	16µM*
O=C(NCc1nnnn1-c1ccc(F)cc1)c1ccc([N+](=O)[O-])o1	10	?	5	18µM*	?	?
COc1ccc(-c2sc3ccc(N4CCOCC4)cc3c2C#CCO)cc1	6	12µM*	29	i	?	i
O=C(NNCS(=O)(=O)O)c1ccncc1	4	2%	/	/	-4%	/
Cc1ccc2nc(NC(=O)c3ccccn3)sc2c1	-7	?	?	?	0%	?
CCOC(=O)c1ccccc1NC(=O)Cn1c(=O)n(CCC(=O)N2CCc3ccccc3C2)c(=O)c2ccccc21	-13	/	/	i	/	i
O=C(CSc1nnc(-c2ccccc2)n1-c1ccc(Cl)cc1)N/N=C/c1ccco1	-6	1%	-11	i	-7%	16µM*
CCCC(=O)Nc1ccc2oc(-c3ccc(OC)c(Br)c3)nc2c1	-5	18µM*	16	i	?	2.6µM*
CC(C)Cn1nc(NC(=O)C(C)(C)C)c2cc3ccccc3nc21	-5	23µM*	2	i	?	i
COc1cc(NC(=O)c2cc3c(=O)n(Cc4ccco4)ccc3nc2C)cc(OC)c1OC	2	/	/	/	/	/
Cc1ccc(N/N=C(\Cc2nc3ccccc3[nH]2)c2ccccc2)cc1	-23	?	-60*	1.2µM*	1.8µM*	3.7µM*
COc1cc2ncnc(N(C)Cc3cccs3)c2cc1-c1ccc2c(c1)OCO2	/	/	/	i	/	i

Screening results as filed in PubChem.
